Platelet DG rel: modulates dense granule release in human platelets | human platelet-rich plasma, SFLLRN dense granule ATP release, luminescence | inhibition, %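 (compounds screened at 7.5 µM in platelet-rich plasma)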 | actives 0.22% (n = 300,000);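 active = mean replicate score, as percent of positive control, at or above 50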
HSP90 inh: blocks HSP90-mediated luciferase refolding in reticulocyte lysate. Rabbit reticulocyte lysate, luciferase refolding luminescence, 3 h. inhibition, % at 5.6 µM. actives 0.91% (n = 290,000). AID 1789;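 active = inhibition above the screen-wide mean plus 3 SD, computed separately per campaign, cut at about 16% in these data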;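 also: 0% = DMSO wells and 100% = 60 µM geldanamycin wells; inhibitors lower the luminescence because luciferase stays unfolded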
SENP6 inh: inhibitors of human SENP6 protease; Recombinant SENP6 catalytic domain, aminoluciferin luminescence; inhibition, % at 10 µM; actives 1.8% (n = 330,000); AID 2599;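 active = inhibition above about 50% at the single tested dose, limit read from the data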;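 also: plate controls were DMSO wells with enzyme for no effect and DMSO wells lacking enzyme for full effect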
Target sequence (Q9GZR1 628-1112 limits assumed): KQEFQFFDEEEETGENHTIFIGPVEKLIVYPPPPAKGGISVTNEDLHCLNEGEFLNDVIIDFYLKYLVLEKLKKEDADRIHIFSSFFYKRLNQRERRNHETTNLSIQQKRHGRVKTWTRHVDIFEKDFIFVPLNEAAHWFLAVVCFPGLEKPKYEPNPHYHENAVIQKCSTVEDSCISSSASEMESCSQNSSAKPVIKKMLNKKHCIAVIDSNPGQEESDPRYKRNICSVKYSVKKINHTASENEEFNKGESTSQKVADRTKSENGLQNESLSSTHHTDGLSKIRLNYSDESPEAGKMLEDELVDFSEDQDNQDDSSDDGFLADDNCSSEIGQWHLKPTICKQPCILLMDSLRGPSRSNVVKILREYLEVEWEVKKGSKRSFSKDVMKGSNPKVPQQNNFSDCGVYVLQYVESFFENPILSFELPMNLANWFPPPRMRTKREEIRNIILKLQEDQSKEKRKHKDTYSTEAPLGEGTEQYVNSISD
SENP8 block-1: blocks human SENP8 cleavage of Nedd8 substrate | Q96LD8 | recombinant SENP8, Nedd8 substrate fluorescence | inhibition, % at 20 µM | actives 0.64% (n = 360,000) | AID 602440; in the data active = inhibition mostly above about 40%, no sharp cut-off; inactive = mostly below about 27%
Target sequence (Q96LD8 whole entry, looked up): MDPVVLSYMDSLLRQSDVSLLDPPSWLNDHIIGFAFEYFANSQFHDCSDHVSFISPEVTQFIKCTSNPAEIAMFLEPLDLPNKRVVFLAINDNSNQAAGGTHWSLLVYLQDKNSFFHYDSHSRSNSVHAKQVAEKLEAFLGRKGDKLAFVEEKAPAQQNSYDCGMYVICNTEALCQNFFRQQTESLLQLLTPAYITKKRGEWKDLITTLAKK
SENP7 block: blocks the human protease SENP7; Q9BQF6; actives 1.5% (n = 330,000); inhibition, % at 5 µM; AID 434973; recombinant SENP7, Z-RLRGG-aminoluciferin luminescence, 40 min;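 active = inhibition above about 50% at the single test dose, limit read from the data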;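 also: plate controls were DMSO with enzyme for no effect and no enzyme buffer wells for full effect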
SENP8 block-2: inhibitors of human SENP8 protease. AID 2540. inhibition, % at 10 µM. Q96LD8. purified SENP8, Z-RLRGG-aminoluciferin cleavage, luminescence. actives 1.2% (n = 330,000); in the data active = inhibition above about 50%
SENP8 conf: human SENP8 inhibition, confirmed | AID 488912 | Recombinant SENP8, Z-RLRGG-aminoluciferin luminescence, 60 min | shares compounds with SENP7 block | actives 40% (n = 6,200) | inhibition, % at 12.5 µM;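 active = mean inhibition across replicates above about 50%, limit read from the data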
SENP6 confirm: human SENP6 inhibition, confirmed; shares compounds with SENP7 block; recombinant SENP6, Z-RLRGG-aminoluciferin luminescence; inhibition, % at 12.5 µM; actives 58% (n = 6,200)
SENP7 confirm: confirmation of human SENP7 protease inhibitors | shares compounds with SENP7 block | inhibition, % at 12.5 µM | actives 69% (n = 6,200) | AID 488917 | recombinant SENP7, Z-RLRGG-aminoluciferin luminescence, 40 min
Casp3 SENP sel: caspase-3 inhibition (SENP selectivity assay). shares compounds with SENP7 block. purified caspase-3, Z-DEVD-aminoluciferin luminescence, 60 min. inhibition, % at 12.5 µM. actives 60% (n = 6,200). AID 488918;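 active = mean inhibition above about 50%, limit read from the data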;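 also: plate controls were enzyme with DMSO for no effect and wells without caspase-3 for full effect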
Luc interf: luminescence interference (SENP counter-screen); shares compounds with SENP7 block; Pre-incubated SENP8/Z-RLRGG-aminoluciferin, luciferase luminescence interference; inhibition, % at 12.5 µM; actives 39% (n = 6,200);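 active = mean inhibition above about 50% when retested at one dose, limit read from the data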;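 also: plate controls were DMSO wells with completed reaction for no effect and substrate without enzyme for full effect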
* = called active by the depositor; / = no result given. Sampled rows, rich in hits. Any-hit rate of the full collection: about 2.8%.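 The calls were made as follows, unless noted: active = mean inhibition above about 50% in the one-dose retest (limit read from the data); inactive = the rest.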

SMILES	Platelet DG rel	HSP90 inh	SENP6 inh	SENP8 block-1	SENP7 block	SENP8 block-2	SENP8 conf	SENP6 confirm	SENP7 confirm	Casp3 SENP sel	Luc interf
CN=c1scc(C)n1/N=C/c1ccc2c(c1)OCO2	21.0	10.9	98.3*	-23.5	97.0*	88.1*	95.0*	95.6*	101.7*	94.7*	48.4
Cc1ccc(CNC(=O)c2cc(S(=O)(=O)N3CCCCC3)ccc2N2CCOCC2)cc1	/	/	-27.1	-11.0	0.7	6.1	/	/	/	/	/
CSc1ccc(C2NN=C(c3ccccc3)S2)cc1 (stereo not given)	20.6	/	91.7*	-425.8	98.9*	92.5*	51.9*	53.3*	37.8	59.7*	28.1
O=C(Nc1cccnc1)c1cc(-c2ccc(Cl)cc2)on1	3.6	-3.0	60.5*	28.5	86.0*	28.8	29.1	31.0	66.9*	55.6*	24.3
CCOC(=O)C1CCN(C2=C(NS(=O)(=O)c3ccc(Br)cc3)C(=O)c3ccccc3C2=O)CC1	11.0	6.4	53.3*	50.4*	37.1	15.8	12.4	28.2	-2.7	7.1	-1.1
CC(C)(C)OC(=O)C[C@@H]1C/C=C\C[C@@H](CC(=O)N(CCO)Cc2ccccc2)C(=O)N[C@@H](c2ccccc2)COC1=O	/	/	-0.4	15.0	-8.6	-7.6	/	/	/	/	/
CSC1=NSC2=NC(=O)/C(=C\c3ccc(OC(=O)c4ccco4)cc3)C(=N)N12	4.5	-3.9	89.3*	14.6	36.6	91.2*	90.2*	89.9*	96.2*	89.5*	3.6
CC(C)c1ccc(N(CCc2ccccn2)C(=O)C(C)(C)C)cc1	-18.1	/	-4.9	20.9	-0.9	0.0	/	/	/	/	/
O=C(Nc1ccc2c(c1)CCC2)Nc1ccccc1F	42.8	8.9	96.4*	4.8	99.2*	91.9*	69.3*	95.4*	101.8*	92.3*	75.9*
O=C1OC(/C(=C\Nc2ccc(F)cc2F)[N+](=O)[O-])c2ccccc21 (stereo not given)	-5.9	1.3	-19.7	13.8	-8.8	-4.2	/	/	/	/	/
CNc1nc(-c2ccccn2)nnc1-c1ccccc1	-0.2	0.7	-14.5	28.8	2.6	1.1	/	/	/	/	/
Cc1nc2c3cnn(-c4ccc(C)c(C)c4)c3ncn2n1	-13.1	-1.5	58.0*	-482.3	44.3	37.7	40.9	41.1	68.0*	78.8*	35.5
Fc1cccc2sc(Nc3nc4cc5c(cc4s3)OCO5)nc12	5.7	-2.8	7.0	-449.0	52.7*	-8.0	-5.9	-9.6	2.0	4.8	-5.2
O=C(Oc1ccc(Cl)c2cccnc12)c1cccc([N+](=O)[O-])c1	17.5	-2.7	-3.3	21.2	1.7	3.6	/	/	/	/	/
CC(=O)NS(=O)(=O)c1ccc2sc(C)nc2c1	-7.3	2.2	-18.9	14.5	-2.5	-1.8	/	/	/	/	/
CS/C(N)=N/N=C/c1cc(C)ccc1O	11.5	6.8	-1.7	17.4	62.9*	53.9*	39.3	59.5*	84.8*	63.9*	66.4*
O=C(c1cccc([N+](=O)[O-])c1)c1cc2ccccc2o1	0.6	-0.8	20.8	15.6	5.0	-1.1	/	/	/	/	/
Cc1c(Cl)cccc1NC(=O)c1cc(S(=O)(=O)N2CCOCC2)cn1C	-4.2	-4.0	-7.9	10.2	-8.9	-4.2	/	/	/	/	/
C[C@@H]1CN(Cc2nnnn2CC(=O)NCCCn2cccn2)C[C@H](C)O1	/	/	/	13.7	/	/	/	/	/	/	/
CC(=O)Nc1ccc(N/C=C/C(=O)c2ccc(Cl)cc2)cc1	-4.7	4.4	-10.3	-64.2	-0.6	0.6	/	/	/	/	/
Nc1[nH]nc2c1NN(c1ccc(Cl)cc1Cl)N2	-9.9	-3.8	65.0*	14.7	39.1	37.1	-3.3	-5.1	-5.9	-3.2	0.0
CC1=NN(C(N)=S)C(=O)C1N=Nc1ccccc1Cl (stereo not given)	-5.0	6.0	88.5*	41.8*	52.8*	83.4*	42.9	89.9*	97.9*	82.4*	30.7
Cc1ccccc1-c1nc(-c2ccc(NC(=O)c3cccs3)cc2)no1	20.8	-1.1	27.8	-25.2	50.9*	16.8	15.4	17.2	48.0	46.5	40.9
CC(C)COc1ccc(/C=C2/Sc3ccccc3C2=O)cc1	9.8	-1.8	96.1*	-274.4	95.0*	94.3*	4.2	22.3	23.1	16.1	12.2
Cc1cc(NCc2ccccc2)n2ncc(-c3ccccc3)c2n1	-1.2	1.9	-1.4	-270.5	8.7	0.9	/	/	/	/	/
SMILES	Platelet DG rel	HSP90 inh	SENP6 inh	SENP8 block-1	SENP7 block	SENP8 block-2	SENP8 conf	SENP6 confirm	SENP7 confirm	Casp3 SENP sel	Luc interf
Fc1cccc(/C=N/Nc2ccc3ccccc3n2)c1	4.1	-0.4	95.3*	-107.3	94.5*	91.4*	93.6*	94.2*	100.4*	81.7*	39.5
Cc1ccccc1NC(=O)Nc1ccc2c(c1)CCC2	15.9	0.0	70.3*	5.0	83.8*	24.7	9.7	13.2	16.7	26.5	5.9
CC(=O)Nc1ccc(/C=C/c2noc(-c3ccccc3O)n2)cc1	-3.0	-6.3	-35.8	-237.1	58.6*	-7.0	4.5	2.1	0.7	-0.5	2.5
O=C(CSc1n[nH]c(-c2ccncc2)n1)Nc1ccc(Cl)c(Cl)c1	10.4	-5.8	-8.2	0.0	-16.0	-7.1	/	/	/	/	/
CCn1c(SCC(=O)NCc2ccco2)nc2ccccc2c1=O	-1.1	-0.9	-9.7	-9.6	4.0	-2.8	/	/	/	/	/
CSc1nc(O)c(C(c2ccc(F)cc2)c2c(O)nc(SC)[nH]c2=O)c(=O)[nH]1	-9.6	/	-3.5	16.9	1.4	9.1	/	/	/	/	/
O=C(c1cccc(OCc2ccccc2)c1)N1CCOCC1	41.4	-1.1	-3.1	15.6	1.8	-4.2	/	/	/	/	/
Oc1ccc(Cl)cc1-c1cc(-c2ccccc2)n[nH]1	15.1	1.9	20.6	6.0	3.3	7.5	/	/	/	/	/
O=C1CN(C(=O)c2c(F)cccc2F)C(c2ccccc2)c2cc(Br)ccc2N1 (stereo not given)	3.5	2.8	-4.6	6.8	1.2	7.2	/	/	/	/	/
